The record followed here is the supplement of paper PMC4206467.

SMILES strings stand for the structures.

The test concerns Perkinsus marinus PRA240. As to the kind of experiment: ATP content (proliferation) relative to DMSO control; higher = more parasite growth (less inhibition). Conditions: 20 µM; 4 days. As for the experimental part: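 Perkinsus marinus PRA240 trophozoites (2-5x10^6 cells/ml, 100 µl, 96-well) were exposed once to MMV Malaria Box compounds at 20 µM (0.1% DMSO) in triplicate. ATP content (ATPlite bioluminescence) was read at day 4 post-exposure and normalised to DMSO + cells control wells (100% activity). Compounds were identified by joining plate and well to the Malaria Box list.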
`O=C1CC(O)(C(F)(F)C(F)(F)F)Oc2ccccc21` (configuration not stated) returned an ATP content of 34.8%. With `OC(CNC1CCCCC1)Cn1c2ccc(I)cc2c2cc(I)ccc21` (configuration not stated) the figure was 4.02%; with `CCOc1cc2c(cc1OCC)C(c1cc(C)c(O)c(C)c1)NCC2` (configuration not stated), 133%; with `COc1ccc(Nc2nc(NN=Cc3ccc(O)cc3)nc(Nc3ccc([N+](=O)[O-])cc3)n2)cc1`, 39.1%. The compound `CCOc1ccc(CN2CCN(CC(O)COc3ccc(OCC(O)CN4CCN(Cc5ccc(OCC)cc5)CC4)cc3)CC2)cc1` (configuration not stated) displayed an ATP content of 137%. For the compound `CC(C)(C)CC(C)(C)NCC(O)COc1ccc2c(c1)CCC2` (configuration not stated), the ATP content is 114%. `CCOC(=O)C1=CN(C)C=C(C(=O)OCC)C1c1cc(Br)c(OCC)c(OC)c1` returned an ATP content of 121%.

For the compound `CCOc1ccccc1CNC(=O)C1c2ccccc2C(=O)N(CC(C)C)C1c1cccs1` (configuration not stated), the ATP content is 78.8%.

Consider `CCOc1cc2c(cc1OCC)C(c1cc(Cl)ccc1O)NCC2` (configuration not stated), for which the ATP content worked out at 91.6%. `COc1cccc(NC(=O)Cn2c(C)c(C#N)c3ccccc32)c1` showed an ATP content of 110%. With `Oc1ccc(Cl)cc1CNc1nc2ccccc2[nH]1` the figure was 49.7%; with `CC(C)OCc1cc(CN2CCN(c3cccc(Cl)c3)CC2)c(O)c2ncccc12`, 12%.

In the case of `COc1ccc2nc(N)nc(C)c2c1`, the ATP content amounted to 88%.

`Cc1ccc2c(C)nc(Nc3nc(C)cc(-c4ccccc4)n3)nc2c1` displayed an ATP content of 93%. On to `COc1ccc2c(c1)C1(Nc3ccccc3-c3nc4ccccc4n31)C(=O)N2` (configuration not stated), for which the ATP content was 113%. `CCOc1ccc(-n2cc(-c3ccccc3)c3c(SCc4cc(C)ccc4C)ncnc32)cc1` registered an ATP content of 171%.

For `O=C(NC1CCCC1)c1ccc(N2CCC(NCc3cccc(C(F)(F)F)c3)CC2)cc1`, the ATP content stood at 103%.

As to `CCOC(=O)c1cnc2ccc(Cl)cc2c1NCCCN(C)C`, the ATP content worked out at 147%.

Take `COc1ccc(Nc2cc(C)nc(NCc3ccccc3)n2)cc1`: the ATP content turned out to be 93.8%.

Consider `COc1ccc(C2N(C)c3ccccc3N2C)cc1`, for which the ATP content stood at 101%. With `Clc1cc(Br)ccc1-c1ccc(CNCC2CCNCC2)o1` the figure was 243%.

Regarding `FC(F)(F)c1cccc(CNC2CCN(CCc3ccccc3)CC2)c1`, the ATP content is 95.6%. With `COc1ccccc1CNC(=O)C1c2ccccc2C(=O)N(CC(C)C)C1c1cccs1` (configuration not stated) the figure was 111%; with `COc1ccc(N2CCN(C(CNC(=O)C3CCCCC3)c3ccc4c(c3)OCO4)CC2)cc1` (configuration not stated), 114%.

Compound `CCOc1ccc2nc(C)cc(Nc3ccc(N(C)C)cc3)c2c1` displayed an ATP content of 86.6%. The compound `CCN1CCN(c2c(C(=O)c3ccccc3)cnc3cc(OC)c(OC)cc23)CC1` returned an ATP content of 199%. With `Cc1cc(=O)oc2c1ccc1oc(C(=O)c3ccccc3)c(C)c12` the figure was 154%; with `O=C(NCc1ccco1)C1CCN(S(=O)(=O)c2ccc(Br)cc2)CC1`, 147%. With `COC(=O)c1ccc(Cl)c2c1C1C=CCC1C(c1cccc3ccccc13)N2` (configuration not stated) the figure was 106%.

As for `CC(=O)Nc1nnc(SCc2c(C)cc(C(C)(C)C)cc2C)s1`, the ATP content was 84.2%.

In the case of `CC(=O)NCCc1nc2ccccc2n1Cc1ccc(C(C)C)cc1`, the ATP content is 120%. With `COc1ccc(C=C2SC(Nc3ccc(F)cc3)=NC2=O)c(OC)c1` the figure was 60.7%.

Compound `FC(F)(F)c1ccc(Nc2nnnc3ccccc23)cc1` gave an ATP content of 44%. With `OCCNc1nc(Nc2ccc(Cl)c(Cl)c2)nc2ccccc12` the figure was 28.8%. With `O=C(Nc1cccc(-c2nc3ccccc3[nH]2)c1)c1cccc(NC(=O)c2ccco2)c1` the figure was 126%; with `Oc1ccc(-c2nc(-c3ccc4oc5ccc(-c6[nH]c(-c7ccc(O)cc7)nc6-c6ccccc6)cc5c4c3)c(-c3ccccc3)[nH]2)cc1`, 124%; with `CCOc1ccc(-c2nc(NC(=O)c3cccc(S(C)(=O)=O)c3)sc2C)cc1`, 79.8%.
